In ChEMBL document CHEMBL3988442, “University of Dundee, Small-Polar-MMV Screening Library” (2021) one finds Percent Effect data, which are given here for 51 compounds.

In test [1] the target is T1, Aspartate--tRNA(Asp/Asn) ligase (Mycobacterium tuberculosis (strain ATCC 25618 / H37Rv)) (UniProt P9WFW3). Note: in the data most compounds retested in dose-response had high values.
T1 sequence (whole entry): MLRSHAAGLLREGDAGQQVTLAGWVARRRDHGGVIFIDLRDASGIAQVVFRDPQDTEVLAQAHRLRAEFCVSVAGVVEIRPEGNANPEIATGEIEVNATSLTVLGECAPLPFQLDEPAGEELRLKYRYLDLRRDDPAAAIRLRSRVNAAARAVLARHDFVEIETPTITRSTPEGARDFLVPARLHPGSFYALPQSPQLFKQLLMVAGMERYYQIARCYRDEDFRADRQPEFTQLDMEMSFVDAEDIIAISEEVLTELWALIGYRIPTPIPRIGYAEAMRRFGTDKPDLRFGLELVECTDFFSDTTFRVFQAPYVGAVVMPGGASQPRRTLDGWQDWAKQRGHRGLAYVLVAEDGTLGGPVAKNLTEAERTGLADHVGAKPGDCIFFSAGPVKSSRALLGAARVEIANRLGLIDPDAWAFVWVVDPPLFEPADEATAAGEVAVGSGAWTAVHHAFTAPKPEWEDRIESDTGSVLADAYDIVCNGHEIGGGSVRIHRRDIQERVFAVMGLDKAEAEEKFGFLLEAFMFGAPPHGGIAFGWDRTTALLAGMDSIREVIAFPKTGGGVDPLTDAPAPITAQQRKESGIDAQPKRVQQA
In words: Assay for Asp RNA synthetase-1 from Mycobacterium tuberculosis. Format: functional. More on the design: scale not given: direction of the effect not stated beside the values. The conditions noted are these: 30 µM.

Test [2] concerns the target Shiga toxin 2 (Escherichia coli O157:H7) (UniProt P09385+P09386). Description: E. coli 0.157:H7 Shiga Toxin SOP - stx2 screening assay. The test is classed as functional. More on the design: scale not given: direction of the effect not stated beside the values. The conditions noted are these: 30 µM.

Structures are written as SMILES.

`CC(NC(=O)N(C)CCCOc1ccc(F)cc1)c1nncn1C` (configuration not stated): the Percent Effect in test [1] is -2.37%; in test [2], -11.9%.
For `Cc1noc(CN2CCN(CC(C)O)CC2)n1` (configuration not stated), the Percent Effect in test [1] was -2.18%; in test [2] it was -6.53%.
For `Cc1cc(-c2cnn(CCNC(=O)C3CC3)c2C2CC2)on1`, in that order: 0.838% and 64.1%.
As to `Cn1cc(CN2CCCn3cnc(COCC4CC4)c3C2)cn1`, the Percent Effect is 1.66% in test [1] and -1.47% in test [2].
On to `NC(=O)COc1cccc(C(=O)N2CCCC(n3cccn3)C2)c1` (configuration not stated), for which the Percent Effect in test [1] was -6%; in test [2], -18.8%.
On to `CCN(CC)CCNC(=O)c1cc(C(C)C)nc(N2CCCC2)n1`, for which the Percent Effect in test [1] is 2.18%; in test [2], -34%.
On to `COc1ccc(CN2CCCC(Cn3nc(C)nc3C)C2)cc1F` (configuration not stated), for which the Percent Effect is 0.335% in test [1] and -1.86% in test [2].
Turning to `COC(C(=O)N1CCCN(Cc2cscn2)CC1)c1ccccc1` (configuration not stated), the Percent Effect in test [1] was found to be 0.144%; in test [2], 3.66%.
For the compound `Cc1cnn(CCC(=O)N2CCCC(c3cc(C(N)=O)[nH]n3)C2)c1` (configuration not stated), the figures for the Percent Effect in test [1] and in test [2] were -2.86% and -13.8%, respectively.
`CC(C)CN1C[C@H]2CCN(c3ncccn3)CC[C@H]2S1(=O)=O`: the Percent Effect is 2.71% in test [1] and -33% in test [2].
The matching figures for `CN1CC(=O)N(c2ccccc2)CC12CCN(CC1CC1)C2` (configuration not stated): 3.68% and -5.63%.
The matching figures for `OCC1CCCN1c1cc(NCCc2c[nH]c3ccccc23)ncn1` (configuration not stated): 11.5% and -28.9%.
The matching figures for `c1ccc(-c2nc(CN3CCOC(Cn4cccn4)C3)no2)cc1` (configuration not stated): -1.51% and 4.08%.
As for `CC1c2ncc(CN3CCN(C)CC3)n2CCN1Cc1cccnc1` (configuration not stated), the Percent Effect in test [1] is 1.75%; in test [2], -23.1%.
As to `Cc1ccc(C(=O)N2CCn3cc(CN4CCCCC4)nc3C2)o1`, the Percent Effect was 8.53% in test [1] and -27.2% in test [2].
Consider `Cc1cc(C(=O)N[C@@H]2CCNC[C@H]2O)ccc1Cl`, for which the Percent Effect turned out to be 2.13% in test [1] and 14.6% in test [2].
In the case of `O=C(NC1CC1)[C@H]1CC[C@@H]2[C@@H](CCN2c2ncc(F)cn2)O1`, the Percent Effect in test [1] is -4.13%; in test [2] it was -23%.
With `COCCNC(=O)[C@H]1CN(c2nnc(C)s2)C[C@H]2OCC[C@@H]12`, the Percent Effect is -1.22% in test [1] and -23.9% in test [2].
Turning to `Fc1ccc(CCN2CCC(c3nnc(-c4cccnc4)o3)CC2)cc1`, the Percent Effect in test [1] is 4.51%; in test [2], -76.7%.
For `Cc1nc2ccccc2c(=O)n1CCC(=O)N1CCSCC1`, the Percent Effect in test [1] is 1.9%; in test [2], 7.96%.
Take `Cn1cnnc1C1CCCN(C(=O)NCCc2ccccc2F)C1` (configuration not stated): the Percent Effect in test [1] was -6.03%; in test [2], 15.6%.
As to `O=C(CCc1ccsc1)N1CCC(Cc2ccc(CO)cc2)C1` (configuration not stated), the Percent Effect in test [1] was 0.501%; in test [2] it was -19.1%.
With `O=C1NCCN1C1CCN(Cc2nc(-c3ccoc3)no2)CC1`, the Percent Effect in test [1] was -7.34%; in test [2], -21.2%.
Take `O=C(CCOc1ccccc1)N1CCC(Nc2cccnn2)CC1`: the Percent Effect in test [1] came out at 4.24%; in test [2], 6.7%.
For `COCCN1C[C@H]2[C@@H](C1)N(C(=O)c1cccs1)CC[C@H]2OC`, the Percent Effect came to 0.503% in test [1] and 3.28% in test [2].
With `Cc1n[nH]c(C)c1NC(=O)CN1CCn2c(nnc2C(C)C)C1`, the Percent Effect came out at 0.173% in test [1] and 13.2% in test [2].
Consider `CN(Cc1nnc(C2CC2)n1C)C(=O)c1ccnc(OC2CCC2)c1`, for which the figures for the Percent Effect in test [1] and in test [2] were -0.39% and 3.48%, respectively.
Regarding `CC(C)OCc1ncn2c1CN(Cc1ccc(F)cc1)CCC2`, the Percent Effect is -1.67% in test [1] and 3.71% in test [2].
For `O=C1[C@@H]2CCN(Cc3ccncc3)C[C@@H]2OCCN1c1ccccc1`, the Percent Effect in test [1] was -1.46%; in test [2] it was -5.4%.
With `Cc1cc(N(C)Cc2noc(C)n2)n2nc(C)c(C)c2n1`, the Percent Effect in test [1] was -0.251%; in test [2], -8.78%.
The matching figures for `CCOC(C)c1nc(CN2CCC(CNC(C)=O)CC2)cs1` (configuration not stated): -2.51% and 3.11%.
For `Cc1ccc(C(NC(=O)CC2CCN(C(C)C)CC2)C(=O)O)cc1` (configuration not stated), the Percent Effect in test [1] is -0.279%; in test [2], 10.7%.
As for `Cc1nc(CNC(C)c2ccc(OCC(=O)NC3CC3)cc2)cs1` (configuration not stated), the Percent Effect in test [1] was 2.43%; in test [2], -66.5%.
With `Cc1cnn(CC2CN(CC(=O)N(C)Cc3cccs3)CCO2)c1` (configuration not stated), the figures for the Percent Effect in test [1] and in test [2] were -5.6% and -8.69%, respectively.
Take `Cc1nc(C)n(CC2CCCN2Cc2cn3ccsc3n2)n1` (configuration not stated): the Percent Effect in test [1] was 1.75%; in test [2] it was -76%.
Take `CCn1cc(CN(C)S(=O)(=O)c2cc(Cl)ccc2Cl)cn1`: the Percent Effect in test [1] is -5.08%; in test [2] it was -51.4%.
Consider `Cc1ccc([C@@H]2CN(S(=O)(=O)C(C)C)C[C@H]2N(C)C)cc1`, for which the values for the Percent Effect in test [1] and in test [2] were 0.183% and 12.9%, respectively.
With `CCc1n[nH]c(C2CN(C(=O)c3ccsc3)CCO2)n1` (configuration not stated), the Percent Effect in test [1] is -7.75%; in test [2], 21.9%.
Consider `c1ccc(C2CCN(c3cncc(-n4cccn4)n3)CC2)cc1`, for which the Percent Effect in test [1] is -0.999%; in test [2], -5.12%.
For `CC(=O)Nc1nc(CN2CCn3c(nnc3C3CC3)C2)cs1`, in that order: -7.9% and -26.2%.
For `OC1CCN(Cc2cc3c(cc2Br)OCCO3)CC1`, in that order: 2.56% and -8.4%.
Take `CN1CCN(C(=O)c2nc3c(o2)CN(C(=O)c2cccnc2)C3)CC1`: the Percent Effect was 2.23% in test [1] and -53.6% in test [2].
For `c1cncc(OCc2noc3c2CN(Cc2ccoc2)CC3)c1`, in that order: 2.82% and -31.1%.
With `CCc1nc(C2CCCN2C(=O)c2nc(C)n3ccccc23)no1` (configuration not stated), the Percent Effect in test [1] was -1.96%; in test [2], -2.42%.
Turning to `O=C(NC(CO)CO)c1coc(COc2cccc(F)c2)n1`, the Percent Effect in test [1] is -1.14%; in test [2] it was -3.72%.
For `COCC1CN(Cc2ccsc2)Cc2nn(C)cc21` (configuration not stated), in that order: 15.7% and -13.1%.
For `COCCN1CCN(Cc2cccc(OCC(N)=O)c2)CC1C` (configuration not stated), in that order: -6.54% and -6.57%.
For `CCn1ccnc1CN1CCCN(C(=O)Cn2nc(C)cc2C)CC1`, the Percent Effect was determined as 3.14% in test [1] and 8.68% in test [2].
In the case of `COCC1CC2(CCN(C(=O)c3cccc(C)c3)CC2)CO1` (configuration not stated), the Percent Effect in test [1] was -0.131%; in test [2], -2.68%.
Consider `CN1CCCC[C@@H]2[C@H]1[C@@H](c1ccccc1)CCN2C(=O)c1cnccn1`, for which the values for the Percent Effect in test [1] and in test [2] were 0.342% and -18.3%, respectively.
For the compound `CCN1CCC(NC(=O)CN2CCCCC2Cn2cc(C)cn2)CC1` (configuration not stated), the Percent Effect in test [1] is -0.102%; in test [2] it was -21.7%.
